Bioassay records as filed in PubChem BioAssay.
A selection: hits, their analogues and other compounds. The true share with any hit is near 7.9%.
FMDV inh: High Throughput Screening for Foot and Mouth Disease Virus Antivirals. 1.2% of 410,000 active. FMDV antiviral cell-based qHTS. Potency, µM (doses to about 57.9 µM), for the others: top-dose activity change, negative = inhibition, hits mostly inhibitors; calls by dose curve; tested in HEK293T cells; note: read-out not given here; potency is the fitted concentration of half-maximal effect; nearly all actives have a fitted effect of over 45% in size
MARV entry inh: qHTS for inhibitors of binding or entry into cells for Marburg Virus | Marburg virus pseudotyped entry inhibition, cell reporter | Potency, µM (series often up to 37.8 µM), for inactives: top-dose activity change, negative = inhibition, hits mostly inhibitors | 1.8% of 300,000 active; calls by dose curve; tested in HEK293 cells; note: potency is the fitted concentration of half-maximal effect
HCMV inh: qHTS Assay for inhibitors of the human cytomegalovirus (HCMV) | 4.5% of 410,000 active | HFF cells, HCMV-luciferase reporter, 72 h; hits give low values | activity change, negative = inhibition, % at 57.5 µM; in the data active = activity change below about -60%; inconclusive = no clear call, values can overlap the other calls; inactive = above about -39%
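Cell-based, HFFs, 1000 cells/well, 16 h 37C; cpds in DMSO + HCMV-luc, MOI 1 PFU/cell; 72 h 37C; OneGlo luminescence after 5 min RT; norm. to buffer vs Salinomycin 10uM.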
HCV inhibitor: qHTS Assay for Inhibitors of Hepatitis C Virus (HCV) | AID 651820, 2012 | Huh7.5.1 HCVcc-Cre infection, luciferase reporter, 44 h | Potency, µM (titrated, usually from 41.8 µM), for inactives: top-dose activity change, negative = inhibition, actives largely listed as inhibitors | 3.4% of 340,000 active; active = well fitted inhibition curve with a large enough effect; inconclusive = small, poorly fitted or top-dose-only effect, or another doubt; inactive = no such curve, though single readings can be large or run the other way; note: potency is the fitted concentration of half-maximal effect
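Seed cells (1,000/well) for 4 h; treat with compound and infect with HCVcc-Cre, moi about 0.5. Incubate 44 h, then detect luciferase activity.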
Lassa entry inh: qHTS for Inhibitors of binding or entry into cells for Lassa Virus | 1.2% of 300,000 active | Lassa virus pseudotype entry inhibition, cell reporter | AID 540256, 2011 | Potency, µM (top dose mostly 37.9 µM), for the others: at the top dose activity change, negative = inhibition, usual class: inhibitors; calls by dose curve; tested in HEK293 cells; note: potency is the fitted concentration of half-maximal effect; nearly all actives have a fitted effect of over 50% in size
An asterisk follows results filed as active; ? = inconclusive; . = not tested or not shown; + = active, no number; [ ] = dose if it differs, or a comment. % is set by controls: 0 for no effect and ±100 for the full control effect.

SMILES	FMDV inh	MARV entry inh	HCMV inh	HCV inhibitor	Lassa entry inh
C[C@@H](NC(=O)c1coc(=O)c(Br)c1)c1ccccc1	40µM*	?	7	?	?
Cn1cnc(S(=O)(=O)N2CCCC(C(=O)NCc3ccc(Cl)cc3)C2)c1 (stereo unspecified)	0%	.	-13	.	-2%[46.1 µM]
O=C(Nc1ccnn1C1CCN(Cc2ccc(Cl)cc2)CC1)C1CCCC1	-16%	-10%	-25	-13%	-2%
CCc1cc(=O)oc2cc(C)cc(OCC(=O)NC(Cc3c[nH]c4ccc(O)cc34)C(=O)O)c12 (stereo unspecified)	-18%	.	6	-1%	.
CC(=O)Oc1c(C)cc(Cl)cc1C(=O)Nc1ccc([N+](=O)[O-])cc1Cl	-19%	1.5µM*	-98*	?	3.7µM*
CCCCCn1c(=O)[nH]c2cc(C(=O)N3CCN(c4ccc(C(C)=O)cc4)CC3)ccc2c1=O	?	?	-74*	7.9µM*	-16%[46.1 µM]
COC(=O)C1=C(C)N(Cc2ccccc2)C(=NCc2ccccc2)N[C@H]1c1ccccc1	-25%	?	-70*	?	.
COc1ccc(-c2ccn(-c3cccc(F)n3)n2)cc1	20%	10µM*	-29	-29%	?
COc1cc(NC(=O)C2=C(C)OCCS2)c(Cl)cc1C(=O)NCCN(C)C	-11%	10µM*	-32	?	-39%[46.1 µM]
CCOC1=C2[C@H](c3ccccc3)N(S(=O)(=O)c3ccc(C)cc3)C(C(C)(C)C)[C@H]2C(C#N)(C#N)C(C#N)(C#N)C1 (stereo partly specified)	?	.	-100*	.	.
Cn1cc(C(=O)c2ccc(Cl)cc2Cl)cc1C(=O)N/N=C(\N)COc1ccccc1	-27%	?	-24	-23%	?
COc1cccc(CNc2nccn(-c3cc(C)cc(C)c3)c2=O)c1	-16%	.	4	.	-4%[46.1 µM]
O=C(CSc1nc2ccccc2c(=O)n1-c1ccccc1)N/N=C/C=C/c1ccccc1[N+](=O)[O-]	-24%	.	-20	?	.
Cc1nc2c(o1)CCc1ccccc1[C@H]2N1CCN(C)CC1	.	-15%	.	.	.
COC(=O)C(Cc1c[nH]c2ccccc12)NC(=O)COc1cccc(C)c1 (stereo unspecified)	7%	.	35	.	?
CCCCOC(=O)c1ccc(NC(=S)NC(=O)c2ccco2)cc1	-9%	?	-6	26%	16µM*
Cc1ccc(C)c(N2CCN(C(=O)c3ccc4c(Cl)c5c(nc4c3)CCCC5)CC2)c1	-19%	-1%[46.1 µM]	-39	.	3%[46.1 µM]
Cc1[nH]c2ccccc2c1/C=C/c1cc[n+](C)cc1	-20%	-8%	-69*	?	?
CCOc1ccccc1NC(=O)CCc1c(C)nc2c3cccnc3nn2c1C	-14%	4%[46.1 µM]	-5	.	-28%[46.1 µM]
COc1cccc(-n2cc(C(=O)NCCc3ccc(C)cc3)c3ccccc3c2=O)c1	-5%	.	-61*	.	-1%[46.1 µM]
CC1=C(C(=O)Nc2ccc(Cl)cc2)C(c2cccs2)n2nc(SCc3cccc(Cl)c3)nc2N1 (stereo unspecified)	15%	-4%[46.1 µM]	1	.	-6%[46.1 µM]
COc1cc([N+](=O)[O-])cc(/C=C2/SC(=S)N(Cc3ccccc3)C2=O)c1O	?	.	-88*	-28%	.
Cc1ccc(NC(=O)C(NS(=O)(=O)c2ccc3c(c2)CCC(=O)N3)c2ccccc2)cc1C (stereo unspecified)	44%	-2%[46.1 µM]	55	.	-14%[46.1 µM]
Cn1nc(C(=O)Nc2cccc(S(=O)(=O)N3CCCCC3)c2)c2ccccc2c1=O	-16%	6.3µM*	110	?	-22%
Cc1ccc(-c2nnc(N3CCN(C(=O)COc4cccc(C)c4)CC3)c3ccccc23)cc1	25µM*	?	-34	?	?
SMILES	FMDV inh	MARV entry inh	HCMV inh	HCV inhibitor	Lassa entry inh
O=C(C1=C(O)C(=O)N(CCN2CCOCC2)[C@H]1c1cccnc1)c1cc2ccccc2o1	.	1%	.	.	.
CCOc1ccccc1CNC(=O)c1cc2oc3ccccc3c2n1CC	-14%	3.3µM*	-70*	?	5.2µM*
COc1ccc(Cn2c(=O)[nH]c3cc(C(=O)N4CCN(c5ccccc5OC)CC4)ccc3c2=O)cc1	18µM*	?	.	10µM*	?
Cc1oc(-c2cccc(Br)c2)nc1Cn1c(=O)cc(-c2ccccc2)c2c(C)nn(C)c21	-17%	.	?	.	13%[46.1 µM]
C[C@H]1[C@@H](NS(=O)(=O)c2ccc(C#N)cc2)CC[C@@]23CCCN2C(=O)CCC[C@@H]13	.	.	6	.	.
O=C1N=NC(c2ccccc2)c2ccccc21 (stereo unspecified)	.	1%	.	.	.
CC1CN(S(=O)(=O)c2csc(C(=O)Nc3ccccc3)c2)CC(C)O1 (stereo unspecified)	-28%	?	-60*	.	?
COc1ccc(C(=O)C(C)OC(=O)c2cccc(S(=O)(=O)Nc3cc(Cl)c(OC)cc3OC)c2)cc1 (stereo unspecified)	19%	7.1µM*	.	?	?
Cc1ccc(C)c(N2CCN(CCCNC(=O)Cn3cc4c(n3)CCC(C)C4)CC2)c1 (stereo unspecified)	0%	-1%	-2	-13%	.
COc1cc(Cl)c(CN2CCCC(CO)(Cc3ccccc3F)C2)cc1OC (stereo unspecified)	-19%	2.8µM*	-7	-16%	?
COc1cccc(NC(=O)c2nc(SC)ncc2Cl)c1	-3%	24%[46.1 µM]	-3	12%	0%[46.1 µM]
C[C@@]12CCOC13C=CC(=O)C=C3CC[C@H]2O (stereo partly specified)	.	.	-13	.	.
Cc1cccc2cc(CN(Cc3cccnc3)C(=S)NCCCN(C)C)c(=O)[nH]c12	-16%	2%[46.1 µM]	-14	1%	14%
FC(F)(F)c1cc(CCN2CCNC[C@@H]2CC2CCCCC2)cc(C(F)(F)F)c1	0%	.	-99*	?	.
